Bioassay records deposited in PubChem by National Center for Advancing Translational Sciences (NCATS).
An excerpt weighted towards active compounds, which were near 2.8% of everything screened.
HEK293 viab = GF-AFC viability counterscreen for inhibitors of alpha-synuclein gene (SNCA) expression | HEK-293-SNCA-luc viability, GF-AFC fluorescence, 24 h | hit rate 0.12% among 150,000 | AID 1671193, 2021 | Potency, µM (top dose mostly 57.1 µM), for the others: at the highest dose activity change, negative = cytotoxicity, most hits filed as cytotoxic;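 further: potency means the concentration at half of the fitted maximal effect; 0% = DMSO-treated cells and -100% = medium-only wells without cells; nearly all actives have a fitted effect of over 30% in size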
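Cytotoxicity counterscreen: after 24 h compound treatment of genome-edited SNCA-luciferase HEK-293 cells, live-cell protease substrate GF-AFC read by fluorescence after 30 min; activity scaled between DMSO (0%) and medium-only (-100%), curves Hill-fitted.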
SNCA expr inhib = Primary qHTS assay for inhibitors of alpha-synuclein gene (SNCA) expression; HEK-293 SNCA-luciferase knock-in, luminescence, 24 h; Potency, µM (top dose mostly 57.2 µM), without a hit: at the top dose activity change, negative = inhibition, actives largely listed as inhibitors; hit rate 0.17% among 140,000;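 further: potency means the concentration at half of the fitted maximal effect; plate controls were DMSO cells for no effect and cell-free wells for full effect; nearly all actives have a fitted effect of over 45% in size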
KDM5B inh = Primary screen for KDM5B Histone Demethylases FDH-coupled qHTS; Lysine-specific demethylase 5B (Homo sapiens), Q9UGL1; KDM5B demethylase, FDH-coupled NADH fluorescence (FDH is formaldehyde dehydrogenase); Potency, µM (highest dose often 57.7 µM), hits mostly inhibitors; hit rate 2.6% among 220,000; further: potency means the concentration at half of the fitted maximal effect; 0% is about no effect; nearly all actives have a fitted effect of over 70% in size
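Coupled FDH/NAD⁺ fluorescence readout. KDM5BΔAP 200 nM final; compound titration, 10 min RT preincubation; substrate mix 12.5 µM H3K4me3, 25 µM 2-OG, 50 µM Fe(II), 100 µM ascorbate, 0.25 mM NAD⁺, 0.25 U/mL FDH; ΔRFU over 30 min.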
IP6K1 inhibitor = Primary qHTS assay for small molecule inhibitors of Inositol hexaphosphate kinase 1 (IP6K1). Inositol hexakisphosphate kinase 1 (Homo sapiens), Q92551. IP6K1 kinase, ADP-Glo luminescence, 2 h; active compounds read low. activity change, % (series mostly up to about 58 µM). hit rate 0.81% among 140,000. AID 1645851, 2021; in the data active means activity change below about -25%; further: on the % scale 0 is the no-effect control and ±100 the full control effect
Target sequence (Q92551 whole entry, looked up): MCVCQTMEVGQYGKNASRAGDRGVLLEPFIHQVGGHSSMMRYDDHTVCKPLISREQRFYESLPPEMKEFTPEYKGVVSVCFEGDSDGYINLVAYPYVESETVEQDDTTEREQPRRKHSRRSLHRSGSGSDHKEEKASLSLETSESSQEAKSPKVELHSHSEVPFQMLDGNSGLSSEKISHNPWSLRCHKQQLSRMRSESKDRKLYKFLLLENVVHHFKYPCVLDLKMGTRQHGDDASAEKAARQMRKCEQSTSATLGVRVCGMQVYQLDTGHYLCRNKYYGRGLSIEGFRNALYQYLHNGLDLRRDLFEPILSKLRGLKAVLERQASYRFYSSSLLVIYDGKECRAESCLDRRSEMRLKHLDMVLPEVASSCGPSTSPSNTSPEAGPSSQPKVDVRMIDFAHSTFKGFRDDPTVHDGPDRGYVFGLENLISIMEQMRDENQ
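ADP-Glo luminescence measures ADP made by human IP6K1 during a 2 h RT reaction with ATP/IP6 (mix at 1.3 mM/130 uM); top library doses 57.5 and 19.1 uM final.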
Active calls of the source: *; i = inactive; ? = inconclusive; . = no result shown; [ ] = dose if it differs, or a comment. Unless noted, the call rests on the fitted dose curve; in most records, active means well fitted curve in the direction sought with a large enough effect; inconclusive means small, poorly fitted or top-dose-only effect, or another doubt; inactive means no such curve, though single readings can be large; an effect the other way counts as inactive or inconclusive.

SMILES | HEK293 viab | SNCA expr inhib | KDM5B inh | IP6K1 inhibitor
Cc1cn2nc(C(=O)Nc3ccc(C(=O)NCCc4cccs4)cc3)cc2c(=O)[nH]1 | -7.8% | -24.0% | 25.1µM* | 7.1
O=C(NC1CCN(c2cc(-c3cccs3)[nH]n2)CC1)c1ccc(F)c(F)c1 | 0.8% | -6.1% | i | 16.2
COc1ccccc1C(=O)NCc1nnc2cc(-c3nc(C)no3)ccn12 | -0.3% | 3.1% | 10µM* | 6.4
COc1ccc(NC(=O)C2(C)CCc3cnc(N4CCOCC4)nc32)cc1 (stereo unspecified) | 17.1%[87.6 µM] | -10.4%[87.6 µM] | 39.8µM* | 16.1
Cc1noc(C)c1-c1cc2c(cc(C)n2C)c(-c2cccc([S+](C)(=O)[O-])c2)n1 | 5.2%[87.6 µM] | 54.9%[87.6 µM] | 25.1µM* | -9.1
COCCn1ccc2c(C3=CCOCC3)nc(-c3cccc(C(N)=O)c3)cc21 | ? | 20.0%[87.6 µM] | 31.6µM* | 14.7
O=C(Nc1cccc(Cl)c1)c1cc2n(n1)CC(c1ccc3c(c1)OCO3)OC2 (stereo unspecified) | -4.2% | -23.3% | 25.1µM* | -6.4
O=C(COc1ccc(F)cc1)NCC(=O)N1CCN(c2ccccn2)CC1 | -4.8% | -12.8% | 25.1µM* | -4.0
O=C(Cn1ccn2nc(-c3ccccc3)c(CO)c2c1=O)Nc1ccc(Br)cc1 | -2.8% | 0.2% | ? | 14.1
CCCc1noc(-c2cccn3c(CNC(=O)C4CCCC4)nnc23)n1 | -3.5% | 9.9% | 28.2µM* | 8.0
Cc1noc([C@@H](C)NC(=O)Nc2ccc(Cl)cc2)c1C(=O)O | 7.4%[87.6 µM] | 129.9%[87.6 µM] | 39.8µM* | -24.6
Cc1nc2scc(CC(=O)N3CCCC3)n2c(=O)c1-c1cc(C)n(-c2ccccc2F)n1 | 0.6% | 9.2% | ? | -7.5
CCC(CC)C(NC(C)=O)c1cccs1 (stereo unspecified) | . | . | i | .
CCC(CC)NC(=O)COc1ncnc2ccccc12 | . | . | i | .
CCc1noc(-c2cccn3c(CNC(=O)c4ccccc4C)nnc23)n1 | -8.4% | -18.1% | 28.2µM* | 3.7
C=CCN(C)C(=O)[C@@H](C)C1CC[C@@]2(C)Cc3sc(NCCCC)nc3[C@@H](C)[C@@H]2[C@H]1O (stereo partly specified) | -17.4%[87.6 µM] | -0.9%[87.6 µM] | 35.5µM* | 9.3
Cc1cccc(C)c1-c1nc(C(=O)NC2CC2)n2ccccc12 | 2.0% | -7.3% | 100µM* | -22.6
CSCCNC(=O)c1nc2sccn2c1Br | -0.5%[87.6 µM] | 96.6%[87.6 µM] | i | 3.8
COc1cc(CN2CCOc3ccc(C(=O)NCc4ccccc4F)cc3C2)ccc1O | -2.1% | -13.9% | i | 6.8
COc1ccc(S(=O)(=O)Nc2nc3ccccc3nc2Nc2ccc(OC)c(Cl)c2)cc1 | . | . | i | .
O=C(C1CCCN1C(=O)c1cccc(Cl)c1)N1CCC(c2ccccc2)CC1 (stereo unspecified) | -22.4% | 30.3% | . | -6.8
CCn1c(NCCc2ccccc2)nc2c1c(=O)[nH]c(=O)n2C | . | . | i | .
COc1cc2c(cc1OC)C(C[C@H]1CN(C(=O)c3ccc(N(C)C)cc3)CC[C@H]1CC(=O)O)=NCC2 | 5.3% | -25.3% | 28.2µM* | 12.2
COC(=O)CNC(=O)C1CN(Cc2ccccc2)C(=O)N1 (stereo unspecified) | 6.6%[87.6 µM] | ? | i | -8.7
CN(C)C(=O)c1ccnc(-c2nnc3ccc(NCCN4CCOCC4)nn23)c1 | 9.6%[87.6 µM] | -5.6%[87.6 µM] | 35.5µM* | -3.1
SMILES | HEK293 viab | SNCA expr inhib | KDM5B inh | IP6K1 inhibitor
CS(=O)(=O)c1ccc(CN2CC[C@H]3NCCC[C@]3(C(=O)O)C2)cc1 | -4.5% | -17.0% | ? | 4.9
Cc1ccc(C(=O)NCc2nnc3cc(-c4nc(C5CC5)no4)ccn23)cc1F | ? | ? | ? | -2.9
CC(C)(C)CC(C)(C)NCc1ccc2c(c1)OCO2 | . | . | i | .
Cc1ccc2c(C(=O)NCc3ccc(Cl)cc3)cnn2c1 | 6.3%[87.6 µM] | -5.6%[87.6 µM] | 35.5µM* | -12.8
COc1ccc(-c2cnc3[nH]cc(CC(=O)NCCN(C)C)c3c2)cc1 | 2.7%[87.6 µM] | 47.5%[87.6 µM] | 39.8µM* | -16.0
Cc1nn2c(c1-c1ccccc1[S+](C)(=O)[O-])N(CCC(C)C)CCC2 | ? | 3.16µM* | 22.4µM* | 16.8
CCc1ccc(CN2CCC3(CC2)Cc2ccccc2CNC3=O)s1 | -2.5% | -1.3% | i | 4.4
c1ccc(-c2noc(-c3ccn4c(CN5CCCCCC5)nnc4c3)n2)cc1 | -19.8% | 35.8% | ? | 14.8
Cc1ccc(CN2C(=O)C(=O)c3cc(Br)cc(C)c32)cc1 | ? | 22.4µM* | ? | -8.5
Cc1c(-c2ccccc2F)[nH]c2ccc(CNC(=O)CN3CC(=O)NC3=O)cc12 | 6.5% | 40.8% | 28.2µM* | -0.3
Cc1cccc(OCC(=O)N2CCCN(c3cc(-c4ccc(Cl)cc4)[nH]n3)CC2)c1 | ? | ? | 14.1µM* | 9.0
CCCOCCNC(=O)c1c(C)noc1-c1cccs1 | 5.5% | 11.1% | 25.1µM* | -9.0
O=C(CCc1ccccc1)NCC(=O)N1CCN(c2ccccn2)CC1 | -10.6% | 16.2% | ? | 19.0
c1ccc(-c2nnc3ccc(NC4CCC4)nn23)nc1 | 11.6%[87.6 µM] | 22.9%[87.6 µM] | ? | -12.2
COc1ccccc1-c1cc2c(nc1-c1ccccc1)nc(C(=O)NC1CCN(C)CC1)n2C | ? | -5.8% | 28.2µM* | 5.5
Cn1ncc2c(NCCc3cn4ccccc4n3)nc(C3CCCC3)nc21 | 3.8% | -4.7% | 20µM* | 16.7
COCc1nc2nc(-c3ccccc3)c(-c3cccc([S+](C)(=O)[O-])c3)cc2n1C | 4.5%[87.6 µM] | 48.0%[87.6 µM] | ? | 8.6
Cc1nnc(-c2cc(Nc3cccc(N(C)C)c3)ccn2)n1Cc1ccccc1 | 11.7%[87.6 µM] | 51.6%[87.6 µM] | 31.6µM* | 0.5
CC(NCC(c1cccs1)c1c[nH]c2ccccc12)C(=O)NCc1ccccc1 (stereo unspecified) | . | . | i | .
CN1Cc2c(cc(N3CCOCC3)nc2-c2ccccc2OC(F)(F)F)C1=O | -27.0%[87.6 µM] | 8.8%[87.6 µM] | 35.5µM* | 4.9
O=C(Nc1ccc2cn[nH]c2c1)c1ccc2c(c1)OCCN(c1ccccc1)C2 | ? | 8.0%[87.6 µM] | 31.6µM* | 6.1
O=C(NCc1ccc(Cl)cc1)C1CC(=O)N(c2n[nH]c3cccc(F)c23)C1 (stereo unspecified) | 11.0% | 9.5% | 20µM* | -14.2
O=C(O)c1ccc(CSc2cc(Cl)ccc2Cl)cc1 | . | . | i | .
Cc1noc([C@@H]2CN(Cc3ccccc3C)C[C@H]2CO)n1 | -8.1% | 1.2% | i | -9.4
Cc1cc(C(=O)N2C[C@@H](COCC3CC3)[C@H](c3ccccn3)C2)n[nH]1 | 0.2% | -13.1% | i | 1.7
Cc1ccc(Cn2c(=O)c(-c3noc(C)n3)c3n(c2=O)CCCCC3)cc1 | -0.5% | 11.9% | i | 19.4
CCS(=O)(=O)c1ncc(Cl)c(C(=O)N2CCN(c3ccc(OC)cc3)CC2)n1 | 14.1µM* | ? | ? | -2.9
